Assay [1] in a line: qHTS assay to identify small molecule antagonists of the thyroid receptor (TR) signaling pathway - cell viability counter screen (AID 743064). Also: nearly all actives have a fitted effect of over 50% in size. Also: potency is read from the fitted curve at half-maximal effect. Put shortly:
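GH3.TRE-Luc cells, 4 h pre-plating; cpd + T3 1 nM final; 37 °C 23.5 h; CellTiter-Fluor 30 min; fluorescence read.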
For orientation: Quantitative high-throughput screening tests each substance at several concentrations.

The nature of assay [2]: qHTS assay to identify small molecule antagonists of the thyroid receptor (TR) signaling pathway (AID 743065). Also: series mostly up to about 70 µM; nearly all actives have a fitted effect of over 55% in size. The procedure, abridged:
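GH3.TRE-Luc rat pituitary cells carrying two TR response elements driving luciferase were plated for 4 h, given compound plus 1 nM T3 (final), and incubated 23.5 h at 37 C. ONE-Glo luminescence measured reporter inhibition; CellTiter-Fluor fluorescence tracked cytotoxicity.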

The subject of assay [3] is thyroid hormone receptor (rat, GH3 cells). Put plainly: qHTS assay to identify small molecule agonists of the thyroid receptor (TR) signaling pathway (AID 743066; calls by dose curve).
Assay [4] is described as follows: qHTS assay to identify small molecule antagonists of the estrogen receptor alpha (ER-alpha) signaling pathway - cell viability counter screen (AID 743074; calls by dose curve; also: nearly all actives have a fitted effect of over 45% in size).
Assay [5] is described as follows: qHTS assay to identify small molecule antagonists of the estrogen receptor alpha (ER-alpha) signaling pathway using the BG1 cell line - cell viability counter screen (AID 743081).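 Also: compound given together with 17beta-estradiol as the ER stimulus; series mostly up to about 70 µM; nearly all actives have a fitted effect of over 45% in size.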
Another assay addresses Aromatase (Homo sapiens) (UniProt P11511). Put plainly: qHTS assay to identify aromatase inhibitors (AID 743083). Also: nearly all actives have a fitted effect of over 55% in size. Also: potency is read from the fitted curve at half-maximal effect.
Assay [6] in a line: qHTS assay to identify aromatase inhibitors - cell viability counter screen (AID 743084).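 Also: cells stimulated with testosterone during compound exposure; nearly all actives have a fitted effect of over 55% in size.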 Also: potency is read from the fitted curve at half-maximal effect.
In assay [7] the target is Aryl hydrocarbon receptor (Homo sapiens) (UniProt P35869). The assay is described as follows: qHTS assay to identify small molecule that activate the aryl hydrocarbon receptor (AhR) signaling pathway (AID 743085).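 Also: HG2L7.5c1 human HepG2 liver cells with stably integrated DRE-driven firefly reporter; series mostly up to about 70 µM; nearly all actives have a fitted effect of over 15% in size.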 The procedure, abridged: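 Luminescence read-out: ONE-Glo reagent, 30 min at room temperature, in HG2L7.5c1 HepG2 reporter cells treated 24 h at 37C. Viability was measured beforehand by CellTiter-Fluor fluorescence after 30 min at 37C.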
Chain of Aryl hydrocarbon receptor (Homo sapiens) (P35869 whole entry, looked up): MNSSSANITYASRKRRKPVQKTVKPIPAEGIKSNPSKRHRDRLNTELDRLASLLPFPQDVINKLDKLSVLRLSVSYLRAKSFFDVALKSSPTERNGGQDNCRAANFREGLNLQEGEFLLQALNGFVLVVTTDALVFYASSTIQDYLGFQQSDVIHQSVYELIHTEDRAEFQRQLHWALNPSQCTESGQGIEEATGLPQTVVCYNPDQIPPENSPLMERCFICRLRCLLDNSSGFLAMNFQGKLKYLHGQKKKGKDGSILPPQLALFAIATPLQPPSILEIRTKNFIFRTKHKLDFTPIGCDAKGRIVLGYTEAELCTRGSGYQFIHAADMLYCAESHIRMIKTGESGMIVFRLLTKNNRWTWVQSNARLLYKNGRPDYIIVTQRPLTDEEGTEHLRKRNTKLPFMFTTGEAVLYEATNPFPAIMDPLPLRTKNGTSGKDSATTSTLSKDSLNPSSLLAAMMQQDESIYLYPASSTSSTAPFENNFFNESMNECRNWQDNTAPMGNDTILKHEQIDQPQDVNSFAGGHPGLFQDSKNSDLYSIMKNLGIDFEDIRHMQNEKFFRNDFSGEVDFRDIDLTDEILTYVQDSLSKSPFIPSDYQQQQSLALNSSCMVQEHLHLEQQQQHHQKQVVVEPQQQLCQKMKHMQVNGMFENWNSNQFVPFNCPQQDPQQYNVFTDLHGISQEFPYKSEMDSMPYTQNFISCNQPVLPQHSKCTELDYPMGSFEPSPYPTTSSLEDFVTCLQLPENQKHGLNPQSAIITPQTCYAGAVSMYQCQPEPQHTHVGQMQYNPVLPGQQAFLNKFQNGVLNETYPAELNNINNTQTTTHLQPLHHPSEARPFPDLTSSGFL

Assay [8] in a line: qHTS assay to identify small molecule that activate the aryl hydrocarbon receptor (AhR) signaling pathway - cell viability counter screen (AID 743086).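 Also: HepG2 liver cells carrying the AhR DRE luciferase reporter; series mostly up to about 70 µM; nearly all actives have a fitted effect of over 45% in size.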 The procedure, abridged: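 HepG2-AhR-luc (HG2L7.5c1) cells, 4000/well, were preincubated 5 h at 37C, exposed to compound in qHTS format for 24 hr at 37C, then given CellTiter-Fluor for 30 min; viability was read as fluorescence in the reporter wells.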

The target in assay [9] is Peroxisome proliferator-activated receptor gamma (Homo sapiens) (UniProt P37231). Put plainly: qHTS assay to identify small molecule agonists of the peroxisome proliferator-activated receptor gamma (PPARg) signaling pathway (AID 743094; active = well fitted activation curve with a large enough effect in the signal ratio in the repeat runs, not every such curve was filed as active; the % refers to the signal ratio). Put shortly:
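Following 5 h plating at 37C, PPARg-bla HEK293H cells receive compound or DMSO for 17 h; fluorescence intensity is recorded after LiveBLAzer B/G loading for 1 h at room temperature.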

Assay [10] can be described thus: qHTS assay to identify small molecule antagonists of the peroxisome proliferator-activated receptor gamma (PPARg) signaling pathway - cell viability counter screen (AID 743194). Also: nearly all actives have a fitted effect of over 55% in size. Put shortly: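 PPARg-UAS-bla HEK293H cells were plated, rested 5 h at 37 C, then treated with compounds plus rosiglitazone (50 nM final) for 17 h at 37 C; viability was then read by CellTiter-Glo luminescence after 30 min at room temperature.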

Assay [11] in a line: qHTS assay for small molecule agonists of the antioxidant response element (ARE) signaling pathway (AID 743202; active = well fitted activation curve with a large enough effect in the signal ratio in the repeat runs, not every such curve was filed as active; the % refers to the signal ratio). Put shortly:
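Read-out: LiveBLAzer B/G FRET substrate fluorescence after 2 h at room temperature, following 16 h compound treatment at 37 C of HepG2 cells carrying an ARE-driven beta-lactamase reporter.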

Assay [12] can be described thus: qHTS assay for small molecule agonists of the antioxidant response element (ARE) signaling pathway - cell viability counter screen (AID 743203; calls by dose curve; also: nearly all actives have a fitted effect of over 55% in size). Put shortly: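 Compounds in DMSO were pinned onto ARE-bla HepG2 cells plated 5 hrs earlier at 2,000 cells/well. Sixteen hours later at 37C/5% CO2, CellTiter-Glo was added and luminescence measured after 30 min at room temperature.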

Assay [13] can be described thus: qHTS assay for small molecule activators of the heat shock response signaling pathway - cell viability counter screen (AID 743209). Also: nearly all actives have a fitted effect of over 50% in size. Put shortly:
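Counter screen for cytotoxicity in HeLa HSE-bla reporter cells. Treatment was 5 h at 37 C; viability was detected by luminescent ATP assay (CellTiter-Glo) in the same wells as the beta-lactamase read.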

Assay [14] concerns the target Peroxisome proliferator-activated receptor gamma (Homo sapiens) (UniProt P37231). Put plainly: qHTS assay to identify small molecule antagonists of the peroxisome proliferator-activated receptor gamma (PPARg) signaling pathway (AID 743191; calls by dose curve; also: series mostly up to about 63 µM; nearly all actives have a fitted effect of over 30% in size). The procedure, abridged:
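GeneBLAzer PPARg UAS-bla HEK293H cells carrying a UAS-driven beta-lactamase reporter were plated at 3000 cells/well, preincubated 5 h at 37C, then given compound for 17 h at 37C; LiveBLAzer B/G FRET substrate was read after 1 h at room temperature.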

A short description of assay [15]: qHTS assay for small molecule activators of the heat shock response signaling pathway (AID 743210; active = well fitted activation curve with a large enough effect in the signal ratio in the repeat runs, with a control signal flat, not every such curve was filed as active; the % refers to the signal ratio; also: series mostly up to about 63 µM). Put shortly: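 HSE-bla HeLa cells (beta-lactamase reporter under heat shock response elements) were exposed to compounds for 5 h at 37 C, then loaded with LiveBLAzer B/G FRET substrate for 2.5 h at room temperature before fluorescence reading.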
The target in assay [16] is Estrogen receptor (Homo sapiens) (UniProt P03372). The assay is described as follows: qHTS assay to identify small molecule antagonists of the estrogen receptor alpha (ER-alpha) signaling pathway (AID 743069; active = well fitted curve in the direction sought with a large enough effect in the signal ratio in the repeat runs, not every such curve was filed as active; the % refers to the signal ratio). Put shortly: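 HEK293 cells stably carrying an ER-alpha-UAS-bla beta-lactamase reporter were pre-cultured overnight in 2% charcoal-stripped FBS medium. Test compounds in DMSO were added together with 17beta-estradiol for 18 hr at 37C. Read-out was fluorescence after 2 hr with LiveBLAzer B/G FRET substrate at room temperature.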
Chain of Estrogen receptor (Homo sapiens) (P03372 whole entry, looked up): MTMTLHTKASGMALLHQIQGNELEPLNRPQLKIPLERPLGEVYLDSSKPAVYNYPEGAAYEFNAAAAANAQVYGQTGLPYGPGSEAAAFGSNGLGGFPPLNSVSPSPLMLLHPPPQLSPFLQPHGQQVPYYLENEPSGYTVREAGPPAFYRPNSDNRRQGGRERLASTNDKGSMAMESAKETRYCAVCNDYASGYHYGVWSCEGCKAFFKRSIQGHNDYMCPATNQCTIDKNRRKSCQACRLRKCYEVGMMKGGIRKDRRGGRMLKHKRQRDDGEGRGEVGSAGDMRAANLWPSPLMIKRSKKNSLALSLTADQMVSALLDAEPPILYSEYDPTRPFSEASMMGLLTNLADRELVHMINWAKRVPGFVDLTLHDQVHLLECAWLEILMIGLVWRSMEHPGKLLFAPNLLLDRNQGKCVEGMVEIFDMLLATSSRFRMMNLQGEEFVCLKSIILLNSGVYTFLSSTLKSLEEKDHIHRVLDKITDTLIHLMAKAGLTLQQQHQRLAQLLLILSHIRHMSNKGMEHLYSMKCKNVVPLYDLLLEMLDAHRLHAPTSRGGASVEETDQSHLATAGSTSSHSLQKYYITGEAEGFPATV

Assay [17] has the same target. Put plainly: qHTS assay to identify small molecule agonists of the estrogen receptor alpha (ER-alpha) signaling pathway (AID 743075; calls by dose curve).
The target is the same in assay [18]. Put plainly: qHTS assay to identify small molecule agonists of the estrogen receptor alpha (ER-alpha) signaling pathway using the BG1 cell line (AID 743079). Also: nearly all actives have a fitted effect of over 20% in size.
The nature of assay [19]: qHTS assay to identify small molecule antagonists of the estrogen receptor alpha (ER-alpha) signaling pathway using the BG1 cell line (AID 743080; calls by dose curve;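 also: BG1 cells stimulated with 17beta-estradiol alongside compound; series mostly up to about 70 µM; nearly all actives have a fitted effect of over 25% in size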). The procedure, abridged: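 Luciferase inhibition measured with ONE-Glo after 30 min at RT in BG1Luc4E2 cells given test compounds and 17beta-estradiol for 21.5 h at 37 C; CellTiter-Fluor viability read in the same wells beforehand.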

Where “and” joins values, the source holds several entries; their conditions need not be identical. Identical values can stand only once. Records with an inconclusive call do not appear. A structure can be active in one record and inactive in another. Calls of active or inactive are those of the source. Unless noted, calls follow the shape of the dose curve; as a rule, active = well fitted curve in the direction sought with a large enough effect in the repeat runs; inconclusive = weak or mixed curves; inactive = no such curve, though single readings can be large; an effect the other way counts as inactive or inconclusive.

Chain of Aromatase (Homo sapiens) (P11511 whole entry, looked up): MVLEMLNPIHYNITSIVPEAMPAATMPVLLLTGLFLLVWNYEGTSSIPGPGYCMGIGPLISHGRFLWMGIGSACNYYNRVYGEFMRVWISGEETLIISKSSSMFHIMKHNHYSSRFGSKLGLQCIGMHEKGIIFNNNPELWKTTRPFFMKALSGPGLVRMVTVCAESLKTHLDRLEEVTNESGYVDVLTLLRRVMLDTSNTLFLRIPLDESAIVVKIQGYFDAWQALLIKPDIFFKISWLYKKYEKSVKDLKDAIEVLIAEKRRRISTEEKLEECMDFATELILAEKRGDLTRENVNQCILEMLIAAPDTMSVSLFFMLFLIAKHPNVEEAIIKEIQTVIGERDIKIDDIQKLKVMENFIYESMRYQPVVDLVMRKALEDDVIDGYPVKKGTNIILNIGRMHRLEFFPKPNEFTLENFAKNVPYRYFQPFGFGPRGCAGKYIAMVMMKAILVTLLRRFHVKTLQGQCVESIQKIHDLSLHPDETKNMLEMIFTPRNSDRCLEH
Chain of Peroxisome proliferator-activated receptor gamma (Homo sapiens) (P37231 whole entry, looked up): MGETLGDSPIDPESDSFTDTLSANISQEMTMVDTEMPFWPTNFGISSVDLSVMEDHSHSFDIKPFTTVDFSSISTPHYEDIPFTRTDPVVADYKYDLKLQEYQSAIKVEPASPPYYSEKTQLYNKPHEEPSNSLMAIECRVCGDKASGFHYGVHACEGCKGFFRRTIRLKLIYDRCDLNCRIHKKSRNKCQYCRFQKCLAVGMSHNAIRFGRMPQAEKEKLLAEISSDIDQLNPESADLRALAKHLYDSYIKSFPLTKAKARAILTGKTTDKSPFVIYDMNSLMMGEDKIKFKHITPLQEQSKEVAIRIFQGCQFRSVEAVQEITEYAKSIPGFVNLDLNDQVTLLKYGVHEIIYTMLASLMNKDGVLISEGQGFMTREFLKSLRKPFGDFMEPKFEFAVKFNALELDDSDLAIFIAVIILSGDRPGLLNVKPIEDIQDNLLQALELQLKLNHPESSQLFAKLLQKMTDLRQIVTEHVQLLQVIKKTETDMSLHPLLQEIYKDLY

Regarding `CCCOC(=O)c1ccccc1`, the Potency entry (in assay [1]; in [2]; in [5]; in the assay with Aromatase (Homo sapiens); in assay [6]; in assay [7]) was “inactive” in each case. Besides, the Potency result in assay [8], in assay [11] and in assay [12] was “inactive” each time. For the same molecule, the molecule was called inactive in [3], in assay [4], in assay [9], in [10] and in assay [13].
Turning to `C[C@]12CCC(=O)C=C1CC[C@@H]1[C@@H]2[C@@H](O)C[C@@]2(C)[C@H]1CC[C@]2(O)C(=O)CO`, the Potency result (in assay [1]; in [2]; in [5]; in the assay with Aromatase (Homo sapiens); in assay [6]; in [7]) was “inactive” each time. Moreover, the Potency entry in assay [8] and in [11] was “inactive” throughout. Moreover, the result in assay [3], in [4], in [9], in assay [14], in assay [10] and in assay [13] was inactive. Besides, the outcome in assay [15] was inactive.
`OCc1ccccc1`: the Potency result (in assay [1]; in assay [16]; in assay [17]; in assay [18]; in [5]; with Aromatase (Homo sapiens)) was “inactive” in each case. Besides, the Potency entry in assay [6], in assay [7], in [8] and in [11] was “inactive” in each case. Moreover, the molecule was called inactive in [3], in [4], in assay [19], in assay [9], in assay [14] and in assay [10]. For the same molecule, the outcome in assay [13] and in [15] was inactive.
With `CC(=O)OC1CC(C)OC(C)O1` (centres undefined), the Potency result (in assay [1]; in assay [2]; in [5]; with Aromatase (Homo sapiens); in [6]; in [7]) was “inactive” each time. For the same molecule, the Potency result in [8], in assay [11] and in [12] was “inactive” each time. Further, the result in assay [3], in [4], in assay [9], in [10] and in [13] was inactive.
For `COc1ccc(CCC(C)=O)cc1`, the Potency result (in assay [1]; in assay [2]; in assay [5]; with Aromatase (Homo sapiens); in [6]; in assay [7]) was “inactive” each time. Further, the Potency result in assay [8] and in [11] was “inactive” in each case. Further, the result in assay [3], in assay [4], in assay [9], in assay [10], in [13] and in assay [15] was inactive.
In the case of `Cc1ccc(C(C)C)c(O)c1`, the Potency in assay [1] is 61.1 µM (active); with Aromatase (Homo sapiens), “inactive and 54.5 µM (active)”; in assay [6], “inactive and 61.1 µM (active)”. Moreover, the call in [3], in assay [4], in [19], in [9], in assay [14] and in assay [10] was inactive. The outcome in assay [13] and in assay [15] was inactive. For the same molecule, the Potency result in assay [16], in assay [17], in assay [18], in assay [5], in assay [7] and in [8] was “inactive” throughout. Also, in assay [11], the Potency result is “inactive”.
On to `COC(=O)c1cccnc1`, for which the Potency entry (in assay [1]; in [2]; in assay [5]; with Aromatase (Homo sapiens); in assay [6]; in assay [7]) was “inactive” in each case. Moreover, the Potency entry in [8] and in assay [11] was “inactive” in each case. Besides, the molecule was classed as inactive in assay [3], in assay [4], in assay [9], in assay [10], in assay [13] and in [15].
For the molecule `CC(=O)OCc1ccccc1`, the Potency entry (in assay [1]; in assay [16]; in assay [17]; in [18]; in [5]; with Aromatase (Homo sapiens)) was “inactive” throughout. Besides, the Potency entry in assay [6], in [7], in [8], in assay [11] and in assay [12] was “inactive” in each case. Moreover, the call in [3], in assay [4], in [19], in [9], in assay [14] and in [10] was inactive. The molecule was called inactive in [13] and in assay [15].
As for `C[Si]1(C)O[Si](C)(C)O[Si](C)(C)O[Si](C)(C)O1`, the Potency result (in assay [1]; in assay [16]; in assay [17]; in assay [18]; in assay [5]; with Aromatase (Homo sapiens)) was “inactive” each time. Further, the Potency result in [6], in [7], in assay [8], in [11] and in assay [12] was “inactive” throughout. The molecule was called inactive in [3], in assay [4], in assay [19], in [9], in assay [10] and in assay [13]. Besides, the molecule was classed as inactive in assay [15].
